# Source: PubChem BioAssay AID2685 (National Center for Advancing Translational Sciences (NCATS), 2010)
# The whole screen tested about 320,000 compounds, of which about 2,100 (0.66%) were called active. Inconclusive results (about 53%) are left out. Calls follow the shape of the dose curve; as a rule, active = well fitted inhibition curve with a large enough effect in the signal ratio, with a control signal flat (not every such curve was filed as active); inconclusive = small, poorly fitted or top-dose-only effect, or effect the other way, or a change in a side signal; inactive = flat fitted curve, though single readings scatter; the % refers to the signal ratio. Shown is part of a subset that was picked to be rich in actives.
# Test: qHTS Assay for Lipid Storage Modulators in Drosophila S3 Cells;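 as to cell number change: cells counted by Cell Tracker Red CMTPX staining in the red channel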; as to lipid storage change, negative = inhibition: % is scaled to controls: 0 for no effect and ±100 for the full control effect
# Conditions: BODIPY lipid droplet fluorescence, 18-24 h, cells fed with added oleic acid; cell number change: measured here: cell count max response; series mostly up to 46.1 µM
# From the text: NIH Molecular Libraries Probe Production Centers Network [MLPCN] NIH Chemical Genomics Center [NCGC] MLPCN Grant: 1 R03 MH085686-01 Assay Submitter (PI): Beller, Mathias; Max-Planck-Institut fur Biophysikalische Chemie NCGC Assay Overview: Storing lipids as a reservoir for energy or the anabolism of elementary metabolites is a common feature of probably all cells and is conserved from bacteria to humans. The universal cellular lipid storage organelle is the so-called lipid storage droplet (LD). Although ubiquitous, LDs share a simple structure composed of a hydrophobic core that harbors the storage lipids, which is shielded by a droplet-specific phospholipid monolayer to which proteins are attached. The current model of LD biogenesis involves an incorporation of the lipid core into the membrane leaflets of the endoplasmic reticulum (ER) followed by a subsequent budding-like maturation of a LD, which ultimately pinches off. Once released, LD volume can increase by localized lipogenesis or fusion of existing droplet. Storage lipids are re-mobilized enzymatically by lipase activity. Lipase regulation in the adipocyte is heavily studied and involves multiple components including catecholamine signaling, the LD-associated proteins Perilipin and comparative gene identification (CGI-58) and at least two lipases named hormone sensitive lipase (HSL) and adipocyte triglyceride lipase (ATGL). LD regulation outside of the adipocyte is poorly understood and only few components are known. However, there is an urgent need to learn more about ectopic fat depots as mislocalized storage of lipids, for example in the liver or muscle, is an eminent health problem associated with insulin resistance or the metabolic syndrome. We developed a laser-scanning cytometer assay to enable 1,536-well screening and combined the results of the small molecules screen with an RNAi database based on lipid storage.
# Triacsin C (Sigma-Aldrich T-4540), an inhibitor of long-chain fatty acyl CoA synthetase that blocks synthesis of triglycerides, was used as a positive control for lipid under-storage. A total of 23 nL of compound solution of different concentrations were transferred to the assay plates using a Kalypsys pin tool equipped with a 1,536-pin array containing 10-nL slotted pins (FP1S10, 0.457-mm diameter, 50.8 mm long; V&P Scientific). One microliter of oleic acid (400 uM) was added, and the plate was lidded with stainless steel rubber gasket lined lids containing pinholes. […] Fluorescence was detected by excitation of the fluorophores with a 488-nm laser on an Acumen Explorer (TTP Lab Tech). The total intensity in channel 2 (500-530 nm) reflected lipid droplet accumulation. Cells were detected using channel 3 (575-640 nm) with 5-um width and 100-um depth filters. The ratio of the number of objects in PMT channel 2 over the number of objects in PMT channel 3 was also calculated. Percent activity was computed relative to an internal control (100% inhibited lipid droplet deposition due to the presence of 20 uM Triacsin C), which was added to 32 wells/plate.
# Potency is read from the fitted curve at half-maximal effect.
Structure (SMILES),Potency,cell number change [%],"lipid storage change, negative = inhibition"
COC(=O)C1=C(C)N(C)C(=O)NC1c1ccccc1 (stereo unspecified),29.1 µM (active),-9.2,
CCc1ccc(CN(C)C(=O)c2cc(COc3cccc4cnccc34)on2)cc1,inactive,14.5,
O=C(CSc1nnc(Nc2ccccc2F)s1)NC1CCCC1,11.6 µM (active),-17.4,
Cn1c(=O)c2sccc2n2c(CCCC(=O)N3CCCCC3)nnc12,10.3 µM (active),-19.4,
CCCn1c(SCCN2CCOCC2)nc2c1c(=O)n(C)c(=O)n2C,inactive,,
COc1ccc(C(C)=O)cc1CSc1nnc(SCc2cc(C(C)=O)ccc2OC)s1,inactive,7.73,
CCOC(=O)c1c(NC(=O)c2ccc(C)cc2)sc2c1CC(C)(C)NC2(C)C,inactive,-1.96,
O=C(c1ccc(F)cc1)N1CCN(S(=O)(=O)c2ccc(Br)cc2)CC1,inactive,,
O=C(Cc1ncc(C(F)(F)F)cc1Cl)NNc1cccc(F)n1,inactive,2.59,
Cn1c(Sc2ccc(C(=O)O)cc2[N+](=O)[O-])nnc1-c1ccccc1,inactive,9.56,
CCc1cc2c(COC(=O)c3cc(S(=O)(=O)N4CCOCC4)ccc3F)cc(=O)oc2cc1O,18.4 µM (active),-14.4,
COc1cc(NC(=O)CCc2nnc3ccc(N4CCN(c5cccc(OC)c5)CC4)nn23)cc(OC)c1,inactive,-21.5,
CCn1c(SC)nc2cc(S(=O)(=O)N3CCCCC3)ccc21,inactive,-3.03,
Nc1nnc(SCC(=O)Nc2ccc(S(=O)(=O)N3CCOCC3)cc2)s1,inactive,,
O=C(Nc1cccc(F)c1)c1c(F)c(F)c(F)c(F)c1F,inactive,,
CCOc1ccc(CCNC(=O)Cn2cccc2C(=O)c2ccccc2)cc1OCC,16.4 µM (active),-22.9,
COc1ccc([N+](=O)[O-])cc1NC(=O)c1cccs1,inactive,,
CCOc1cc(-c2cc(-c3ccc(C)o3)nc(N)c2C#N)ccc1O,inactive,-0.884,
CN(CCc1ccccn1)Cc1ccc(Cl)c(Cl)c1,inactive,-4.68,
CC(=O)Nc1cccc(C(=O)Nc2cccc3ncccc23)c1,inactive,-6.58,
Cc1cc(C)c(NC(=S)N2CCC(N(C)CC3CCCO3)CC2)c(C)c1 (stereo unspecified),25.9 µM (active),6.74,

Structure (SMILES),Potency,cell number change [%],"lipid storage change, negative = inhibition"
O=C1/C(=C/c2ccc(Cl)cc2)SC(=S)N1CCC(=O)N1CCCCC1CCO (stereo unspecified),inactive,-22.1,
CC(C)CCNC(=O)CN(C(=O)CCC(=O)Nc1nccs1)C1CCCCC1,1.3 µM (active),-4.17,
O=C(Cc1cccc2ccccc12)Nc1ccc(N2CCOCC2)cc1,inactive,-1.09,
OCCNc1ncnc2c1sc1nc(N3CCOCC3)c3c(c12)CCC3,inactive,0.136,
N#Cc1c(NC(=O)c2ccc(Cn3cc(Br)cn3)o2)sc2c1CCCCC2,inactive,0.806,
Cc1ccc(S(=O)(=O)CCN2CCN(c3ccccc3)CC2)cc1,inactive,-10.3,
CCc1nn(CCCC(=O)NCc2ccccc2C)c(=O)c2cc3occc3n12,inactive,-19.5,
Cc1ccccc1NC(=O)/C=C/c1ccc([N+](=O)[O-])s1,9.2 µM (active),-29.7,
COC(=O)C1=C(C)C(c2cccs2)NC(=O)N1C (stereo unspecified),inactive,10.6,
CN1CCN(c2nc3ccccn3c(=O)c2C=O)CC1,inactive,25,
CCOc1ccc(NC(=O)Nc2cc(OCC(F)(F)F)cc(OCC(F)(F)F)c2)cc1,5.8 µM (active),-25.7,
CC(C)OC(=O)n1c(=S)oc2ccccc21,inactive,-3.93,
O=C(CSc1cn[nH]n1)Nc1ccccc1F,,16.5,-23.4% [at 0.0737 µM] (inactive)
Cn1nnnc1SCC(=O)Nc1ccccc1Br,inactive,-3.35,
Cc1ccc(CNC(=O)COc2cccc3c2OC(C)(C)C3)cc1,10.3 µM (active),,
CCOC(=O)N1CCN(c2c(N3CCN(c4ccc(OC)cc4)CC3)c(=O)c2=O)CC1,inactive,5.73,
CCOC(=O)c1cccc(NC(=O)C(NS(=O)(=O)c2ccc3c(c2)CCN3C(C)=O)C(C)C)c1 (stereo unspecified),inactive,9.06,
CN(C)c1ccc(NC(=O)C[n+]2ccccc2)cc1,inactive,22.5,
Cc1cc(C)cc(NC(=O)COc2coc(CN3CCc4ccccc4C3)cc2=O)c1,inactive,-22.1,
Cc1cc(C)cc(OCCNC(=O)c2ccc(Br)cc2)c1,inactive,5.31,
CCCn1c(N)c(C(=O)CN(C)CC(=O)Nc2c(Cl)cccc2Cl)c(=O)[nH]c1=O,inactive,-5.76,

Structure (SMILES),Potency,cell number change [%],"lipid storage change, negative = inhibition"
Cc1ccc(C)c(N(CC(=O)NC2CCCCC2)C(=O)c2csnn2)c1,inactive,7.08,
O=C(NCC1CCCO1)c1ccc2c(c1)C(=O)N(c1cccc([N+](=O)[O-])c1)C2=O (stereo unspecified),0.82 µM (active),-9.52,
COc1ccc(CN2C(=O)c3cccnc3C2=O)cc1S(=O)(=O)NC1CCCCC1C (stereo unspecified),inactive,-3.23,
COc1ccc(CC(=O)NNC(=O)c2ccco2)cc1OC,inactive,-12.7,
CC1CCCCN1C(=O)c1ccc(Br)o1 (stereo unspecified),inactive,0.829,
CC(C)CC(=O)NC(c1ccccc1)c1c(O)ccc2ccccc12 (stereo unspecified),inactive,-6.8,
CC1CCN(CC(=O)Nc2nc(-c3ccccc3)cs2)CC1,inactive,10.6,
O=C1OC(C(=O)Nc2nccs2)Cc2ccccc21 (stereo unspecified),inactive,,
Cc1ccc(S(=O)(=O)NNC(=O)CCC(=O)Nc2ccccc2)cc1,inactive,20.4,
COc1ccc(N2CCN(C(=O)CSc3nnc(C)c(=O)[nH]3)CC2)cc1,29.1 µM (active),2.46,
N#CN=C1CCCCCN1CC(N)=O,0.731 µM (active),-10.9,
CCN(CC)S(=O)(=O)c1ccc(/C=C/C(=O)OCC(=O)Nc2cccc3ccccc23)cc1,inactive,15.5,
Nc1c(C(=O)Nc2ccccc2)sc2nc3c(c(-c4ccco4)c12)CCCC3,inactive,-3.84,
O=C(NN=C1CCCC1)c1ccccc1[N+](=O)[O-],inactive,7.42,
CN=C1S/C(=C\c2ccc(Sc3ccc(Cl)cc3)o2)C(=O)N1C,inactive,,
COC(=O)c1cn(CC(=O)N2C(C)CCCC2C)c2ccccc12 (stereo unspecified),inactive,9.64,
COc1cccc(NC(=S)Nc2cc(C(=O)O)ccc2N2CC3CC(C2)c2cccc(=O)n2C3)c1 (stereo unspecified),inactive,-20.1,
CCOc1ccc(S(=O)(=O)NC2CCCCCC2)cc1,inactive,1.37,
C=CCN(C(=O)c1csnn1)C(C(=O)NC1CCCC1)c1ccccc1F (stereo unspecified),inactive,-7.62,
COc1ccccc1CC(=O)Nc1cc(OC)c(NC(=O)c2ccccc2)cc1OC,inactive,-14.4,
